# Data published in the supplement of paper PMC7156485.
# Values joined by “and” are separate entries in the source; they are usually repeats but may differ in a detail not shown here. Equal entries are not always repeated. Structures can show the parent of a compound that is named as a salt. ± gives the standard deviation of the averaged measurements.
# Tests used:
# Conditions in all cases: concentration: 10 µM; 24 h
# [1] = test system: HCC1569; experiment: cell number relative to DMSO (% of DMSO); higher = more cells (less growth inhibition / toxicity)
# Summary of the method: (§1)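 Treatment: HCC1569 and TDF cells, 800 per well in 384-well plates with RPMI and 10% FBS, were given compounds at 10 µM for 24 h at 37 °C, in triplicate. Readout: after 3.7% formaldehyde fixation, cells were stained with a rabbit anti-H1.0 antibody, an AlexaFluor 647 secondary and DAPI. Reported values are H1.0 nuclear intensity or cell number as percent of the plate control, taken as the median of replicates, with positional smoothing for HCC1569.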
# [2] = test system: TDF; experiment: as above
# Summary of the method: as §1
# [3] = test system: TDF; experiment: H1.0 immunofluorescence intensity relative to DMSO (% of DMSO); higher = stronger H1.0 induction, active = 120 or more
# Summary of the method: as §1
# [4] = test system: HCC1569; experiment: H1.0 immunofluorescence intensity relative to DMSO (% of DMSO); higher = stronger H1.0 induction, active = 140 or more
# Summary of the method: as §1
# 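Throughout, for H1.0 immunofluorescence intensity relative to DMSO: TDF is a line of transformed human dermal fibroblasts of mesenchymal origin.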
# 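Throughout, for cell number relative to DMSO: TDF denotes transformed human dermal fibroblasts of mesenchymal origin.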
SMILES,cell number [1],cell number [2],H1.0 immunofluorescence intensity [3],H1.0 immunofluorescence intensity [4]
CC(O)=C(C#N)C(=O)Nc1cc(Br)ccc1Br,100 and 108,99.5 and 103,99 (inactive) and 97.5 (inactive),111 (inactive) and 98.6 (inactive)
Cc1c(C(=O)Nc2cccc(C(F)(F)F)c2)cc(-c2ccccc2)n1CCCN1CCOCC1,92.8,94.3,95 (inactive),115 (inactive)
COc1cc(C2c3cc4c(cc3C(O)C3COC(=O)C23)OCO4)cc(OC)c1OC (centres undefined) [Podophyllotoxin],61.2 ± 1.9,10.1 ± 0.34,152 (active),128 (inactive)
CC(C)N(CCC(C(N)=O)(c1ccccc1)c1ccccn1)C(C)C (centres undefined) [Disopyramide],99.8,106,103 (inactive),98.5 (inactive)
CCC1(C2=NCCN2)Cc2ccccc2O1.Cl (centres undefined) [Efaroxan hydrochloride],103,105,93.1 (inactive),94 (inactive)
COc1ccc2c(c1O)-c1cccc3c1C(C2)N(C)CC3.Cl (stereo not drawn) [R(-)-Apocodeine hydrochloride],103,89.9,97.6 (inactive),87.5 (inactive)
"Nc1ncnc2c1ncn2C1OC(COP(=O)(O)CP(=O)(O)OP(=O)([O-])[O-])C(O)C1O.[Li+].[Li+] (stereo not drawn) [alpha,beta-Methylene adenosine 5'-triphosphate dilithium]",102,109,87.9 (inactive),96.4 (inactive)
CC(C)C1(NC(=O)C2CC3c4cccc5[nH]cc(c45)CC3N(C)C2)OC2(O)C3CCCN3C(=O)C(Cc3ccccc3)N2C1=O.CS(=O)(=O)O (centres undefined) [Dihydroergocristine methanesulfonate],91.8,109,106 (inactive),126 (inactive)
CNCCc1c[nH]c2ccc(O)cc12.O=C(O)C(=O)O [N-omega-Methyl-5-hydroxytryptamine oxalate salt],101,103,91 (inactive),96.1 (inactive)
CC(C)(C)NCC(O)c1cc(Cl)c(N)c(Cl)c1 (centres undefined) [Clenbuterol],99.5,103,95.2 (inactive),118 (inactive)
CC=C(C)C(=O)OC1CCC2(C)C3CCC4C5(O)CC(O)C6(O)C(CN7CC(C)CCC7C6(C)O)C5(O)CC42OC13O (centres undefined) [Cevadine],99.9,99.4,96.4 (inactive),93 (inactive)
NC(Cc1ccc(N(CCCl)CCCl)cc1)C(=O)O (centres undefined) [Melphalan],86.3 ± 3.1,69.2 ± 5.8,104 (inactive),96.1 (inactive)
"CNC1CC2OC(C)(C1OC)n1c3ccccc3c3c4c(c5c6ccccc6n2c5c31)C(=O)NC4 (centres undefined) [Staurosporine, Streptomyces sp.]",56.3 ± 58,47.9 ± 67,149 (active),84.1 (inactive)
NC(CCCCCP(=O)(O)O)C(=O)O (racemic),102,105,96.9 (inactive),98.4 (inactive)
N[C@@](CF)(Cc1cnc[nH]1)C(=O)O [MK-453 hydrochloride],101,103,100 (inactive),91.5 (inactive)
CC1=C2C3OC(=O)C(C)C3CCC2(C)C=CC1=O (centres undefined) [Santonin],103,97.9,95.5 (inactive),92.6 (inactive)
COc1cc2c(c3oc4cccc(O)c4c(=O)c13)C1C=COC1O2 (centres undefined) [Sterigmatocystin],80.2,75.6,96.5 (inactive),92.2 (inactive)
CCCN(CCC)C(=O)Cc1c(-c2ccc(Cl)cc2)nc2c(Cl)cc(Cl)cn12,103,105,102 (inactive),100 (inactive)
CC1=CC(=O)c2c(O)cccc2C1=O [Plumbagin],39,46.8,109 (inactive),326 (active)
CCC(CO)NC(=O)C1C=C2c3cccc4[nH]cc(c34)CC2N(C)C1.O=C(O)C=CC(=O)O (centres undefined) [Methylergonovine maleate],101 ± 2.1,100 ± 2.5,97.4 (inactive),92.3 (inactive)
CCC(C(=O)O)C1CCC(C)C(C(C)C(O)C(C)C(=O)C(CC)C2OC3(C=CC(O)C4(CCC(C)(C5CCC(O)(CC)C(C)O5)O4)O3)C(C)CC2C)O1 (centres undefined) [Salinomycin],87.1,87.7,111 (inactive),110 (inactive)
